Here are results for eleven molecules from PubChem BioAssay.

Calls of active or inactive are those of the source. Unless noted, no rule for the calls is given here.

A short description of assay [1]: circadian clock period modulators, cell-based, LOPAC library, luminescence reporter (AID 2774).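 Also: values are relative to mean of DMSO wells on each plate.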 The conditions noted are these: circadian reporter cells, at 7 µM, actives lie on both sides.
Assay [2] concerns Hepatitis C virus NS3 helicase. Description: HCV NS3 helicase inhibitors, primary screen, biochemical, fluorescence polarization, LOPAC1280 library (AID 687035; in the data active = inhibition above about 37%). The conditions noted are these: Purified HCV NS3 helicase, Cy5-dT15 ssDNA binding fluorescence polarization; stronger effect = higher value; concentration not given here.
Assay [3] is described as follows: Cy5 fluorescence quenching or enhancement artefacts, artefact control for HCV NS3 helicase inhibitor project, biochemical, LOPAC1280 (AID 687037). As to conditions: Cy5-DNA-NS3h complex fluorescence interference counterscreen. A general note: The purpose of a counterscreen is to sort out artefacts and off-target activity.
Assay [4] can be described thus: sensitizers of A549 cells to miR-34 induction, primary screen, imaging, A549 dox-inducible miR-34, nuclei and caspase counts (AID 1347080;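 active = compounds whose cell count with miR-34 switched on is under 0.7 times the count with it off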). The conditions noted are these: A549 miR-34 inducible, Hoechst nuclei count, 48 h.
Assay [5] in a line: phospholipid biosynthesis inhibitors in animal cells, primary screen, cell-based, LOPAC library, screen 4 (AID 1347384). As to conditions: phospholipid biosynthesis inhibition screen, at 10 µM.
A short description of assay [6]: viability rescue of complex I mutant cybrids, primary screen, cell-based, galactose medium, ATP luminescence (AID 1645843;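 active = z-score of at least 1.8 in each of two replicates, scored against plate mean and spread of sample wells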;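 also: positive z means more ATP and so rescue of galactose-driven cybrid death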). As to conditions: complex I mutant cybrid cells, 72 h, stronger effect = higher value.
Where [7] appears, read: stronger effect = lower value, cell number ratio, induced over uninduced.
[8] abbreviates: measured here: relative caspase fold change +Dox/-Dox.
The mark [9] stands for this setting: measured here: total cells with miR-34 induction, stronger effect = lower value.
Setting [10] is: measured here: total cells without miR-34 induction.

As a reminder, the inhibition is the drop in the measured response relative to a control, in per cent. As for `N#C/C(=C\c1ccc(O)c(O)c1)C(=O)NCCc1ccccc1`, the period change in assay [1] is -0.04 h (inactive). Moreover, the inhibition in assay [2] was 2% (inactive). For the same molecule, the fluorescence ratio (interference) in assay [3] was 0.9 (inactive). Besides, the results for the fold change in assay [4] (setting [7]) and in assay [4] (setting [8]) were 1.09 (inactive) and 0.996, respectively. Further, the values for the cell count in assay [4] (setting [9]) and in assay [4] (setting [10]) were 7900 and 7250, respectively. Moreover, in assay [5], the molecule was called inactive. Moreover, the z-score in assay [6] is -1.06 (inactive).

Consider `CN1CCCC1CCOC(C)(c1ccccc1)c1ccc(Cl)cc1` (centres undefined), for which the period change in assay [1] was 0.12 h (inactive). Further, the inhibition in assay [2] is -3% (inactive). Further, in assay [3], the fluorescence ratio (interference) is 1 (inactive). For the same molecule, the fold change in assay [4] (setting [7]) is 1.24 (inactive); in assay [4] (setting [8]), 1.31. For the same molecule, the cell count in assay [4] (setting [9]) was 4130; in assay [4] (setting [10]) it was 3330. Besides, the molecule was classed as inactive in assay [5]. For the same molecule, in assay [6], the z-score was -1.51 (inactive).

Take `NC(=O)C(=O)O`: in assay [1], the period change is 0.025 h (inactive). In addition, the inhibition in assay [2] is -7% (inactive). Moreover, the fluorescence ratio (interference) in assay [3] is 0.9 (inactive). Further, the fold change was 1.05 (inactive) in assay [4] (setting [7]) and 1.23 in assay [4] (setting [8]). For the same molecule, the cell count came out at 10900 in assay [4] (setting [9]) and 10300 in assay [4] (setting [10]). In assay [5], the molecule was called inactive. The z-score in assay [6] is 0.585 (inactive).

`CC(O)C(O)[C@H]1CNc2nc(N)[nH]c(=O)c2N1` (some centres undefined): the period change in assay [1] was -0.26 h (inactive). In addition, in assay [2], the inhibition was -4% (inactive). For the same molecule, the fluorescence ratio (interference) in assay [3] is 1 (inactive). Besides, the figures for the fold change in assay [4] (setting [7]) and in assay [4] (setting [8]) were 0.979 (inactive) and 1.26, respectively. Also, the cell count in assay [4] (setting [9]) worked out at 10500; in assay [4] (setting [10]), 10800. Besides, the molecule was classed as inactive in assay [5]. For the same molecule, in assay [6], the z-score was 0.515 (inactive).

As to `CN1CC(O)C(O)C(O)C1CO` (centres undefined), the period change in assay [1] was 0.06 h (inactive). Also, in assay [2], the inhibition is -3% (inactive). Further, the fluorescence ratio (interference) in assay [3] was 1 (inactive). For the same molecule, the fold change in assay [4] (setting [7]) is 0.95 (inactive); in assay [4] (setting [8]), 1.01. For the same molecule, the figures for the cell count in assay [4] (setting [9]) and in assay [4] (setting [10]) were 10300 and 10800, respectively. The molecule was classed as inactive in assay [5]. In assay [6], the z-score is 0.28 (inactive).

In the case of `Cn1c(=O)c2[nH]c(-c3ccccc3)nc2n(C)c1=O`, the period change in assay [1] was 0.09 h (inactive). Also, in assay [2], the inhibition is -3% (inactive). For the same molecule, the fluorescence ratio (interference) in assay [3] was 1 (inactive). Further, the fold change in assay [4] (setting [7]) is 1.06 (inactive); in assay [4] (setting [8]), 3.05. The cell count in assay [4] (setting [9]) turned out to be 10000; in assay [4] (setting [10]) it was 9510. Further, the result in assay [5] was inactive. The z-score in assay [6] was 1.04 (inactive).

Consider `Clc1ccc(N2CCN(Cc3cc4ccccn4n3)CC2)cc1`, for which the inhibition in assay [2] is -6% (inactive). Also, the fluorescence ratio (interference) in assay [3] is 0.9 (inactive). Further, the fold change in assay [4] (setting [7]) is 1.01 (inactive); in assay [4] (setting [8]), 1.14. The cell count was found to be 9670 in assay [4] (setting [9]) and 9570 in assay [4] (setting [10]). Moreover, the result in assay [5] was inactive. For the same molecule, the z-score in assay [6] is -1.08 (inactive).

In the case of `COc1ccc(-c2cc3ncc(C)n3c(Nc3ncccc3C(N)=O)n2)cc1OC`, the inhibition in assay [2] is -1% (inactive). For the same molecule, the fluorescence ratio (interference) in assay [3] was 1 (inactive). Besides, the figures for the fold change in assay [4] (setting [7]) and in assay [4] (setting [8]) were 0.944 (inactive) and 1.3, respectively. Besides, the cell count in assay [4] (setting [9]) amounted to 8700; in assay [4] (setting [10]), 9220. In addition, in assay [5], the molecule was classed as inactive. The z-score in assay [6] is 0.16 (inactive).

`C=C1C[C@@]23CC[C@H]4[C@@](C)(CCC[C@@]4(C)C(=O)OC4OC(CO)C(O)C(O)C4O)[C@@H]2CC[C@]1(OC1OC(CO)C(O)C(O)C1OC1OC(CO)C(O)C(O)C1O)C3` (some centres undefined): the inhibition in assay [2] is -1% (inactive). Also, the fluorescence ratio (interference) in assay [3] is 1 (inactive). Moreover, the fold change in assay [4] (setting [7]) is 1.06 (inactive); in assay [4] (setting [8]), 0.521. In addition, the cell count in assay [4] (setting [9]) worked out at 10700; in assay [4] (setting [10]), 10100. Besides, the call in assay [5] was inactive. Besides, the z-score in assay [6] was 0.675 (inactive).

As to `O=c1[nH]c(=S)[nH]c(-c2ccccc2)c1Cc1c(O)ccc2ccccc12`, the inhibition in assay [2] was 0% (inactive). In addition, in assay [3], the fluorescence ratio (interference) is 1 (inactive). The figures for the fold change in assay [4] (setting [7]) and in assay [4] (setting [8]) were 0.946 (inactive) and 1.58, respectively. The cell count in assay [4] (setting [9]) is 8710; in assay [4] (setting [10]), 9210. Moreover, the outcome in assay [5] was inactive. Moreover, in assay [6], the z-score was 0.53 (inactive).

Take `N[C@H](CCCP(=O)(O)O)C(=O)O`: in assay [2], the inhibition was -1% (inactive). Besides, the fluorescence ratio (interference) in assay [3] was 1.1 (inactive). Moreover, the fold change in assay [4] (setting [7]) was 0.903 (inactive); in assay [4] (setting [8]) it was 1.61. Moreover, the figures for the cell count in assay [4] (setting [9]) and in assay [4] (setting [10]) were 9420 and 10400, respectively. Also, the outcome in assay [5] was inactive. In addition, the z-score in assay [6] is 0.08 (inactive).
